We go through 9 compounds from PubChem BioAssay.

Structures are written as SMILES. Calls of active or inactive are those of the source. Unless noted, the rule behind the calls is not given here.

The nature of assay [1]: HepG2 liver cancer cell viability effects, profiling panel, resazurin fluorescence, 24 h, PK04 Diversity Set (AID 1172). To be noted: higher = more signal.
Assay [2] can be described thus: basal S. cerevisiae growth modulation, no modifier, primary screen, OD600, strain BY4716, 24 h, basal condition (AID 1173). The settings on record: OD600, 24 h, higher = more signal, called active from +8 up or from −8 down.
A short description of assay [3]: MM1S myeloma cell viability, profiling panel, resazurin fluorescence, basal, 24 h, PK04 Diversity Set (AID 1174).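 Note: MM1S multiple myeloma cell line.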 To be noted: higher = more signal, called active from +8 up or from −8 down. (Alamar Blue is a resazurin reagent that responds to reducing activity.)
Assay [4] addresses Dihydroorotate dehydrogenase (quinone), mitochondrial (Plasmodium falciparum (isolate 3D7)) (UniProt Q08210). The assay is described as follows: PfDHODH enzyme inhibitors, primary screen, biochemical, C-terminal His tag, absorbance 600 nm (AID 1175).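 Note: recombinant parasite enzyme with a five histidine tag at its C terminus.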 To be noted: DCIP absorbance 600 nm, higher = more signal, called active from +8 up or from −8 down.
The nature of assay [5]: S. cerevisiae RM11-1a growth modifiers, primary screen, strain RM11-1a, OD600, basal, 24 h (AID 1177).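 Note: cultures grown under basal conditions with no added stressor.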 To be noted: OD600, 24 h, higher = more signal, called active from +8 up or from −8 down.
Assay [6] is described as follows: E. coli acrAB mutant growth effects, primary screen, E. coli filamentation inducers, strain DRC39, OD650, 24 h (AID 1178).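 Note: growth measured as culture turbidity by optical density at 650 nm.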 To be noted: higher = more signal, called active from +8 up or from −8 down.
The nature of assay [7]: E. coli acrAB mutant growth effects, primary screen, E. coli filamentation inducers, strain DRC39, OD650, 48 h (AID 1179).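 Note: screen aims at cell division blockers that make cells filament.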 The settings on record: E. coli DRC39 delta-acrAB growth, higher = more signal, called active from +8 up or from −8 down.
Assay [8] in a line: RPMI8226 myeloma cell viability, profiling panel, resazurin fluorescence, basal, 24 h, PK04 Diversity Set (AID 1180).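 Note: RPMI8826 multiple myeloma cell line at 5000 cells per well.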 The settings on record: higher = more signal.
Assay [9] has as its target E3 ubiquitin-protein ligase XIAP (Homo sapiens) (UniProt P98170). The assay is described as follows: XIAP binders, primary screen, biophysical, small-molecule microarray, fluorescence 635 nm (AID 1181).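 Note: score merges 667 nm emission and signal to noise over triplicate slides.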 To be noted: small-molecule microarray binding, higher = more signal.
Assay [10] has as its system XIP peptide (Xip251-270) binding. The assay is described as follows: small-molecule binders of XIP peptide, primary screen, biochemical, small-molecule microarray, fluorescence 635/667 nm, 0.1 µg/mL protein (AID 1182). The settings on record: fluorescent protein binding, 635 nm, higher = more signal, called active from +8 up or from −8 down.
A further assay deals with XIP peptide (Xip251-270). The assay is described as follows: small-molecule binders of XIP peptide, primary screen, biochemical, small-molecule microarray, fluorescence 635/667 nm, 0.5 µg/mL protein (AID 1183). To be noted: small-molecule microarray binding, fluorescence 635 nm; higher = more signal.
A short description of assay [11]: Plasmodium falciparum growth inhibition, primary screen, strain 3D7, DAPI fluorescence, 100 nL (AID 1184).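 Note: parasites grown inside human red blood cells in medium with human serum.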 The settings on record: P. falciparum 3D7 growth, 3 d, higher = more signal.
In assay [12] the target is Homeobox protein Hox-A13 (Mus musculus) (UniProt Q62424). The assay is described as follows: inhibitors of HoxA13-DNA binding, primary screen, biochemical, fluorescence polarization, labeled oligonucleotide (AID 1185). The settings on record: 15 min, higher = more signal, called active from +8 up or from −8 down. On the technique in general: Fluorescence polarisation rises when a labelled molecule tumbles more slowly, as on binding a larger partner.

Assay [13] in a line: inhibitors of hydroxyurea-induced Chk1 phosphorylation, primary screen, imaging, HeLa, phospho-Chk1 antibody, percent positive cells (AID 1186). The settings on record: hydroxyurea-induced phospho-Chk1 immunofluorescence imaging, higher = more signal.
The nature of assay [14]: inhibitors of hydroxyurea-induced Chk1 phosphorylation, primary screen, imaging, HeLa, phospho-Chk1 nuclear intensity (AID 1187). To be noted: hydroxyurea-induced phospho-Chk1 immunofluorescence imaging, higher = more signal.

Sequence of E3 ubiquitin-protein ligase XIAP (Homo sapiens) (P98170 whole entry, looked up): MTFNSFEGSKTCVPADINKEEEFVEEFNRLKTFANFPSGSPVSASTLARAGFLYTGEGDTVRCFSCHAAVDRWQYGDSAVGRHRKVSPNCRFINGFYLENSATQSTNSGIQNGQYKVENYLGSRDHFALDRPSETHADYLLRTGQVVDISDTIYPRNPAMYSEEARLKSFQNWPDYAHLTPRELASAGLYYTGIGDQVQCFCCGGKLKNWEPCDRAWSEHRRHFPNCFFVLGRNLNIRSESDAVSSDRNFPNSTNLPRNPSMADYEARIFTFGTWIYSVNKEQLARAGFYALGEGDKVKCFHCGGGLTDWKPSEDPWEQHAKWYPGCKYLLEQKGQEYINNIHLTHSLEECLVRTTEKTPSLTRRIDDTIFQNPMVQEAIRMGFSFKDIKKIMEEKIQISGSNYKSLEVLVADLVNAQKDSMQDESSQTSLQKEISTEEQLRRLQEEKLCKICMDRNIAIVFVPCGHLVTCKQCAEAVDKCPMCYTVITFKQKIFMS
Sequence of Homeobox protein Hox-A13 (Mus musculus) (Q62424 whole entry, looked up): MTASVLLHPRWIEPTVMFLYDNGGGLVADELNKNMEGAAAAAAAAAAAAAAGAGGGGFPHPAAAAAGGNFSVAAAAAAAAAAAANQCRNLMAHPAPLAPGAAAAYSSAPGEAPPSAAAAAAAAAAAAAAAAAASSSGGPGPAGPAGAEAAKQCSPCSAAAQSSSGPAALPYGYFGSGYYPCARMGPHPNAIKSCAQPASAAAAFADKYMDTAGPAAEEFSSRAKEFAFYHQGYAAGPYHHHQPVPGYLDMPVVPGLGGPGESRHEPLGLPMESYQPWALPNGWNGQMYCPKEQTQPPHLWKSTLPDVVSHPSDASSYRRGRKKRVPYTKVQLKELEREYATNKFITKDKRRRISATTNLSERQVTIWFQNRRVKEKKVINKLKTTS
Sequence of Dihydroorotate dehydrogenase (quinone), mitochondrial (Plasmodium falciparum (isolate 3D7)) (Q08210 whole entry, looked up): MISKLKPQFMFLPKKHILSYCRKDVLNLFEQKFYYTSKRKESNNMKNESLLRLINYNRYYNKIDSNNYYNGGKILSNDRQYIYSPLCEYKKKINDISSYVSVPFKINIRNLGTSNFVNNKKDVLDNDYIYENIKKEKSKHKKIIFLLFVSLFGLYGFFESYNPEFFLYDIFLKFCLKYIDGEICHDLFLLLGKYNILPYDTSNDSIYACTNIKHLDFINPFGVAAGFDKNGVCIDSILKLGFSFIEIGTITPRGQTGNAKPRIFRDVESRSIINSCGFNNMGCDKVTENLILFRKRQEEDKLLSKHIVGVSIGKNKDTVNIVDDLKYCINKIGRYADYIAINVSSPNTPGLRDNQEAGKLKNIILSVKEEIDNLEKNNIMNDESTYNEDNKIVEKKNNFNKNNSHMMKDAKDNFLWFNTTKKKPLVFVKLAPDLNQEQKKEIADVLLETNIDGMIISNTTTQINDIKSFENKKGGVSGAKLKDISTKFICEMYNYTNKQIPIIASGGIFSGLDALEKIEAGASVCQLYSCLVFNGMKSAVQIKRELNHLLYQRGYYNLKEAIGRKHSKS

As for `C=CCC(OC(C)=O)[C@@H]1[C@@H](N(Cc2ccc(-c3ccccc3)cc2)C(=O)c2ccc(C)cc2)c2cc(OCCCO)ccc2N1C(=O)c1ccc(-c2ccccc2)cc1` (stereo not given in full), the z-score in [1] was 2.15; in assay [2], -1.71 (inactive); in assay [3], 1.55 (inactive); in assay [5], -3.45 (inactive); in assay [6], 2.05 (inactive); in assay [7] it was 1.27 (inactive). The z-score in assay [8] was 1.51; in assay [11], -2.66; in assay [12], -1.35 (inactive); in assay [13], 0.0807 (inactive); in assay [14] it was 0.582 (inactive). Moreover, the composite z-score in assay [4] was -1.08 (inactive); in [9] it was -0.467; in assay [10] it was -0.0684 (inactive); in the assay with XIP peptide (Xip251-270), -0.322.

As for `CCOC(=O)[C@H]1C/C=C/C[C@H](C(=O)OCC)C(=O)O[C@H]2[C@@H](OC)O[C@H](CO)[C@@H](OC(=O)Nc3ccc(Br)cc3)[C@@H]2OC1=O`, the z-score in assay [1] was -6.68; in [2], -1.68 (inactive); in assay [3], -9.26 (active); in [5], 0.424 (inactive); in [6], 1.65 (inactive); in [7] it was 1.93 (inactive). The z-score was -7.26 in assay [8]; -1.85 in assay [11]; -0.239 (inactive) in assay [12]; -0.181 (inactive) in assay [13]; -0.26 (inactive) in assay [14]. Besides, the composite z-score in assay [4] is -1.48 (inactive); in [9], 0.0223; in assay [10], 0.709 (inactive); in the assay on XIP peptide (Xip251-270), 0.867.

Regarding `C=C(COC)/C(=C/C[C@@H](OC(C)=O)c1cccc(OCCO)c1)c1cc(C(=O)OC)ccc1OC`, the z-score in assay [1] is 1.21; in assay [2] it was -1.57 (inactive); in [3], 0.49 (inactive); in [5], -0.489 (inactive); in assay [6], 2.1 (inactive); in assay [7] it was 1.47 (inactive). Besides, the z-score is 0.938 in assay [8]; -2.56 in assay [11]; -4.24 (inactive) in assay [12]; -0.8 (inactive) in [13]; -0.95 (inactive) in assay [14]. Moreover, the composite z-score in assay [4] was -0.733 (inactive); in [9], 0.155; in assay [10], -0.496 (inactive); with XIP peptide (Xip251-270) it was -0.5.

With `C=CCC1=C[C@H]2[C@H]([C@@H]3C=C[C@]2(CC=C)C(=O)[C@]32CO2)[C@@]2(CO2)C1=O`, the z-score in assay [1] is 0.177; in assay [2], -15.3 (active); in assay [3], -1.92 (inactive); in assay [5], -0.763 (inactive); in assay [6] it was 2.57 (inactive); in [7], 1.51 (inactive). The z-score in assay [8] was -1.12; in [11] it was -0.0419; in assay [12], -1.29 (inactive); in [13], -0.556 (inactive); in assay [14], -0.606 (inactive). For the same compound, the composite z-score in assay [4] was -0.491 (inactive); in assay [9], 0.147; in assay [10], 1.7 (inactive); in the assay on XIP peptide (Xip251-270) it was -0.489.

With `C=CC(=O)O[C@@H](Cc1ccccc1)[C@H]1C2C=CCCC=C2CN1Cc1cccc(Cl)c1` (stereo not given in full), the z-score in assay [1] was 1.36; in [2], -2.29 (inactive); in assay [3], 0.399 (inactive); in assay [5], -0.718 (inactive); in assay [6], 2.63 (inactive); in assay [7], 0.338 (inactive). The z-score in assay [8] was 1.26; in assay [11] it was -0.0093; in assay [12], -3.7 (inactive); in assay [13], 0.171 (inactive); in assay [14] it was 0.304 (inactive). The composite z-score in [4] is 0.566 (inactive); in [9], 0.348; in assay [10], -0.244 (inactive); in the assay with XIP peptide (Xip251-270) it was -2.01.

Turning to `C[C@]1(C(=O)NCc2ccccc2)c2ccccc2C(=O)N(Cc2cc(C(F)(F)F)cc(C(F)(F)F)c2)[C@H]1c1ccc(CO)cc1`, the z-score in assay [1] is -0.331; in assay [2], -1.35 (inactive); in assay [3], 0.865 (inactive); in assay [5], -2.4 (inactive); in assay [6], 1.04 (inactive); in assay [7], 0.528 (inactive). In addition, the z-score in assay [8] is 1.12; in [11] it was -1.61; in assay [12], -1.78 (inactive); in [13] it was -1.45 (inactive); in assay [14] it was -2.06 (inactive). Also, the composite z-score in [4] was -1.4 (inactive); in assay [9] it was -0.177; in [10], 1.03 (inactive); with XIP peptide (Xip251-270), -0.105.

Take `CN(C)C(=O)[C@@]1(Cc2ccccc2N=[N+]=[N-])N=C(c2ccc(OCCCO)cc2)O[C@H]1c1ccccc1CN=[N+]=[N-]`: the z-score in assay [1] is 1.12; in [2], -1.4 (inactive); in assay [3] it was -0.437 (inactive); in assay [5], -0.726 (inactive); in assay [6] it was 2.45 (inactive); in assay [7], 0.842 (inactive). The z-score was -1.67 in assay [8]; -2.25 in assay [11]; -1.82 (inactive) in [12]; -0.554 (inactive) in assay [13]; -0.339 (inactive) in [14]. The composite z-score in assay [4] is -0.812 (inactive); in [9], 0.229; in [10], 0.0857 (inactive); with XIP peptide (Xip251-270), 0.896.

As to `C[N+](C)(C)CCCCNC(=O)[C@@H]1C[C@@H]2C(=O)N3CCC[C@H]3C(=O)N2[C@@H]1c1cccc(OCCO)c1`, the z-score in assay [1] is 0.0931; in assay [2], 0.0521 (inactive); in assay [3], 0.982 (inactive); in assay [5], -1.27 (inactive); in [6], 0.497 (inactive); in assay [7] it was 0.0567 (inactive). Besides, the z-score in [8] was 0.947; in assay [11] it was -0.294; in [12], -1.2 (inactive); in assay [13] it was -0.162 (inactive); in assay [14] it was 0.319 (inactive). Also, the composite z-score in assay [4] was -31.2 (active); in assay [9], -0.0619; in assay [10], 3.4 (inactive); with XIP peptide (Xip251-270), 0.839.

Turning to `Cc1ccc(N2C(=O)c3ccccc3[C@](C)(C(=O)O)[C@@H]2c2ccc(CO)cc2)nc1`, the z-score is 0.522 in assay [1]; -0.0489 (inactive) in assay [2]; 1.28 (inactive) in [3]; 0.826 (inactive) in assay [5]; 0.826 (inactive) in [6]; 0.396 (inactive) in assay [7]. Also, the z-score in assay [8] is 1.27; in assay [11] it was -0.63; in assay [12], -0.0226 (inactive); in assay [13] it was 0.153 (inactive); in assay [14], 0.522 (inactive). For the same compound, the composite z-score was 0.217 (inactive) in assay [4], -0.0641 in [9], -0.235 (inactive) in assay [10] and -1.16 in the assay with XIP peptide (Xip251-270).
